A number with no mark means an inactive call. Calls of active or inactive are those of the source.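 How the source made its calls, unless noted: active means compounds lowering colon cancer cell viability after pretreatment blocking the GSK3B kinase; inactive means the rest.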
assay: growth inhibition of GSK3B-pretreated HCT116 cells – cell-based, CellTiter-Glo, 0.2 to 20 µM (AID 1117336); conditions: HCT116 viability after GSK3B inhibitor, at 20 µM, stronger effect = higher value

Row | Compound | viability decrease
1 | NS(=O)(=O)c1cc(-c2nn[nH]n2)c(NCc2cccs2)cc1Cl | -3%
2 | CCCCNC(=O)NS(=O)(=O)c1ccc(N)cc1 | 2.75%
3 | CCCC(CCC)C(N)=O | 1.8%
4 | COc1ccc(CC2c3cc(OC)c(OC)cc3CCN2CCC(=O)OCCCCCOC(=O)CCN2CCc3cc(OC)c(OC)cc3C2Cc2ccc(OC)c(OC)c2)cc1OC (stereo not drawn) | -6.9%
5 | CC1(C)OC(=O)Nc2ccc(Br)cc21 | 9.6%
6 | COC(=O)C1=C(C)NC(COC(N)=O)=C(C(=O)OC(C)C)C1c1cccc(Cl)c1Cl (stereo not drawn) | 94.6% (active)
7 | CCO[C@@H]1O[C@H](C(COCc2ccccc2)OCc2ccccc2)[C@H](OCc2ccccc2)[C@H]1O (stereo partly drawn) | 15.1%
8 | Oc1cn2c(n1)Nc1ccc(Cl)c(Cl)c1C2 | -54.9%
9 | NC(=Nc1ccccc1)Nc1ccccc1 | 24.6%
10 | CCOC(=O)OCC/C(SC(=O)OCC)=C(\C)N(C=O)Cc1cnc(C)nc1N | 2.5%
11 | CC(C)C(=O)Nc1cccc(C(F)(F)F)c1 | 9.3%
12 | C/C(=C(\CCO)SS/C(CCO)=C(\C)N(C=O)Cc1cnc(C)nc1N)N(C=O)Cc1cnc(C)nc1N | -14.3%
13 | COc1cc(C(=S)N2CCOCC2)cc(OC)c1OC | -0.85%
14 | CC(C)(C)c1cc(C=O)cc(C(C)(C)C)c1O | 19.1%
15 | O=c1[nH]c(=O)n([C@H]2O[C@H](CO)[C@@H](O)[C@@H]2O)cc1/C=C\Br | -12.2%
16 | Cc1c(F)cc2c(=O)c(C(=O)O)cn3c2c1CCC3C (stereo not drawn) | -181%
17 | CC(=O)Oc1ccc(C2(c3ccc(OC(C)=O)cc3)Oc3ccccc3NC2=O)cc1 | 91.8% (active)
18 | COc1ccnc2c1CCCCC2S(=O)c1nc2ccccc2[nH]1 (stereo not drawn) | -54.1%
19 | CCN(CC)C(=O)C1CN2CCc3cc(OC)c(OC)cc3C2CC1OC(C)=O (stereo not drawn) | -0.1%
20 | CCOC(=O)Cn1cccc1-c1nc(-c2ccc(OC)cc2)c(-c2ccc(OC)cc2)s1 | 35.5%

Row | Compound | viability decrease
21 | N#C/C(=C1/SC[C@@H](c2ccc(Cl)cc2Cl)S1)n1ccnc1 | 88% (active)
22 | NC(=O)COCCN1CCN(C(c2ccccc2)c2ccc(Cl)cc2)CC1 (stereo not drawn) | -1.7%
23 | O=C(CCCN1CCN(c2ccc(F)cc2)CC1)NC1c2ccccc2CSc2ccccc21 (stereo not drawn) | 53.5% (active)
24 | Cc1ccc(C(=O)C(=O)O)cc1C | -10.8%
25 | CN1[C@@H]2CC[C@H]1CC(NC(=O)n1c(=O)[nH]c3ccccc31)C2 (stereo partly drawn) | -2.9%
26 | CCOc1cc(OCC)c(C(=O)CCC(=O)O)cc1OCC | -11.3%
27 | Cc1cc(NS(=O)(=O)c2ccc(N)cc2)nc(C)n1 | 0.6%
28 | c1ccc2c(c1)CCc1ccccc1N2 | 8.3%
29 | CCOC(=O)C(=O)CCc1ccccc1 | -4.7%
30 | O=C(O)Cc1ccc2c(c1)C(=O)c1ccccc1CO2 | -4.5%
31 | CN[C@H](CC(C)C)C(=O)N[C@H]1C(=O)N[C@@H](CC(N)=O)C(=O)N[C@H]2C(=O)N[C@H]3C(=O)N[C@H](C(=O)N[C@H](C(=O)O)c4cc(O)cc(O)c4-c4cc3ccc4O)[C@H](O)c3ccc(c(Cl)c3)Oc3cc2cc(c3O[C@@H]2OC(CO)[C@@H](O)[C@H](O)[C@@H]2O[C@H]2C[C@](C)(N)[C@H](O)[C@H](C)O2)Oc2ccc(cc2Cl)[C@H]1O (stereo partly drawn) | -6.3%
32 | Oc1cccc(-c2c3nc(c(-c4cccc(O)c4)c4ccc([nH]4)c(-c4cccc(O)c4)c4nc(c(-c5cccc(O)c5)c5ccc2[nH]5)CC4)C=C3)c1 | 95.2% (active)
33 | CCC(CN)=C(c1ccccc1)c1ccccc1 | 17.9%
34 | CC(C)=CCC/C(C)=C/CC/C(C)=C/C(=O)OCC(=O)[C@@]1(O)CC[C@H]2[C@@H]3CCC4=CC(=O)C=C[C@]4(C)[C@H]3[C@@H](O)C[C@@]21C | 92.3% (active)
35 | NNc1nnc(NN)c2ccccc12 | -0.85%
36 | COc1cccc(CCc2ccccc2OCC(CN(C)C)OC(=O)CCC(=O)O)c1 (stereo not drawn) | 53.9% (active)
37 | CC(C)(Oc1ccc(Cl)cc1)C(=O)OCCCOC(=O)C(C)(C)Oc1ccc(Cl)cc1 | 11%
38 | C/C=C/c1ccc(O)c(OC)c1 | 2.5%
39 | Cc1ccccc1C(=O)Nc1ccc(C(=O)N2CCCC(N(C)C)c3ccccc32)cc1 (stereo not drawn) | 18.9%

assay: inhibition of endothelial tube formation, primary screen, imaging, VEGF stimulated, CD31 staining, tube area, NPC library (AID 1117340;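 active means compound that reduces growth-factor-driven endothelial tube area in a mixed cell culture, no cutoff stated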); conditions: VEGF-stimulated ADSC/ECFC co-culture, at 10 µM, stronger effect = higher value

Row | Compound | tube area decrease
40 | NS(=O)(=O)c1cc(-c2nn[nH]n2)c(NCc2cccs2)cc1Cl | -8.2%
41 | CCCCNC(=O)NS(=O)(=O)c1ccc(N)cc1 | -10.5%
42 | CCCC(CCC)C(N)=O | -17.7%
43 | COc1ccc(CC2c3cc(OC)c(OC)cc3CCN2CCC(=O)OCCCCCOC(=O)CCN2CCc3cc(OC)c(OC)cc3C2Cc2ccc(OC)c(OC)c2)cc1OC (stereo not drawn) | -3.5%
44 | CC1(C)OC(=O)Nc2ccc(Br)cc21 | 13.5%
45 | COC(=O)C1=C(C)NC(COC(N)=O)=C(C(=O)OC(C)C)C1c1cccc(Cl)c1Cl (stereo not drawn) | 23.2%
46 | CCO[C@@H]1O[C@H](C(COCc2ccccc2)OCc2ccccc2)[C@H](OCc2ccccc2)[C@H]1O (stereo partly drawn) | 28.6%
47 | Oc1cn2c(n1)Nc1ccc(Cl)c(Cl)c1C2 | 40.1% (active)
48 | NC(=Nc1ccccc1)Nc1ccccc1 | 10.1%
49 | CCOC(=O)OCC/C(SC(=O)OCC)=C(\C)N(C=O)Cc1cnc(C)nc1N | -11%
50 | CC(C)C(=O)Nc1cccc(C(F)(F)F)c1 | -5.2%
51 | C/C(=C(\CCO)SS/C(CCO)=C(\C)N(C=O)Cc1cnc(C)nc1N)N(C=O)Cc1cnc(C)nc1N | -4.4%
52 | COc1cc(C(=S)N2CCOCC2)cc(OC)c1OC | -15.3%
53 | CC(C)(C)c1cc(C=O)cc(C(C)(C)C)c1O | 10.5%
54 | O=c1[nH]c(=O)n([C@H]2O[C@H](CO)[C@@H](O)[C@@H]2O)cc1/C=C\Br | -20.7%
55 | Cc1c(F)cc2c(=O)c(C(=O)O)cn3c2c1CCC3C (stereo not drawn) | -28%
56 | CC(=O)Oc1ccc(C2(c3ccc(OC(C)=O)cc3)Oc3ccccc3NC2=O)cc1 | 106% (active)
57 | COc1ccnc2c1CCCCC2S(=O)c1nc2ccccc2[nH]1 (stereo not drawn) | 13.2%
58 | CCN(CC)C(=O)C1CN2CCc3cc(OC)c(OC)cc3C2CC1OC(C)=O (stereo not drawn) | 1.2%
59 | CCOC(=O)Cn1cccc1-c1nc(-c2ccc(OC)cc2)c(-c2ccc(OC)cc2)s1 | 6.7%

Row | Compound | tube area decrease
60 | N#C/C(=C1/SC[C@@H](c2ccc(Cl)cc2Cl)S1)n1ccnc1 | 23.8%
61 | NC(=O)COCCN1CCN(C(c2ccccc2)c2ccc(Cl)cc2)CC1 (stereo not drawn) | 9.8%
62 | O=C(CCCN1CCN(c2ccc(F)cc2)CC1)NC1c2ccccc2CSc2ccccc21 (stereo not drawn) | 32.7%
63 | Cc1ccc(C(=O)C(=O)O)cc1C | -6.7%
64 | CN1[C@@H]2CC[C@H]1CC(NC(=O)n1c(=O)[nH]c3ccccc31)C2 (stereo partly drawn) | -4.6%
65 | CCOc1cc(OCC)c(C(=O)CCC(=O)O)cc1OCC | 3.4%
66 | Cc1cc(NS(=O)(=O)c2ccc(N)cc2)nc(C)n1 | -1.9%
67 | c1ccc2c(c1)CCc1ccccc1N2 | -22.5%
68 | CCOC(=O)C(=O)CCc1ccccc1 | -7.2%
69 | O=C(O)Cc1ccc2c(c1)C(=O)c1ccccc1CO2 | -16.2%
70 | CN[C@H](CC(C)C)C(=O)N[C@H]1C(=O)N[C@@H](CC(N)=O)C(=O)N[C@H]2C(=O)N[C@H]3C(=O)N[C@H](C(=O)N[C@H](C(=O)O)c4cc(O)cc(O)c4-c4cc3ccc4O)[C@H](O)c3ccc(c(Cl)c3)Oc3cc2cc(c3O[C@@H]2OC(CO)[C@@H](O)[C@H](O)[C@@H]2O[C@H]2C[C@](C)(N)[C@H](O)[C@H](C)O2)Oc2ccc(cc2Cl)[C@H]1O (stereo partly drawn) | 7.3%
71 | Oc1cccc(-c2c3nc(c(-c4cccc(O)c4)c4ccc([nH]4)c(-c4cccc(O)c4)c4nc(c(-c5cccc(O)c5)c5ccc2[nH]5)CC4)C=C3)c1 | -79.5%
72 | CCC(CN)=C(c1ccccc1)c1ccccc1 | 7%
73 | CC(C)=CCC/C(C)=C/CC/C(C)=C/C(=O)OCC(=O)[C@@]1(O)CC[C@H]2[C@@H]3CCC4=CC(=O)C=C[C@]4(C)[C@H]3[C@@H](O)C[C@@]21C | 107% (active)
74 | NNc1nnc(NN)c2ccccc12 | 40.1% (active)
75 | COc1cccc(CCc2ccccc2OCC(CN(C)C)OC(=O)CCC(=O)O)c1 (stereo not drawn) | 0.9% (active)
76 | CC(C)(Oc1ccc(Cl)cc1)C(=O)OCCCOC(=O)C(C)(C)Oc1ccc(Cl)cc1 | 2.3%
77 | C/C=C/c1ccc(O)c(OC)c1 | -5.2%
78 | Cc1ccccc1C(=O)Nc1ccc(C(=O)N2CCCC(N(C)C)c3ccccc32)cc1 (stereo not drawn) | 59.2% (active)

From PubChem BioAssay
